Screens from PubChem BioAssay.
In the library only some 2.1% were active in any assay of this set; here they are far more common.
D2 PAM-1 – human D2 receptor positive allosteric modulation; DiscoveRx D2 beta-arrestin cells, luminescence, 90 min; 100% = 57 uM dopamine signal; potentiation, % (no concentration beside the values); 360,000 compounds, 0.23% hits; in the data active = potentiation above about 50%
Target sequence (P14416 whole entry, looked up): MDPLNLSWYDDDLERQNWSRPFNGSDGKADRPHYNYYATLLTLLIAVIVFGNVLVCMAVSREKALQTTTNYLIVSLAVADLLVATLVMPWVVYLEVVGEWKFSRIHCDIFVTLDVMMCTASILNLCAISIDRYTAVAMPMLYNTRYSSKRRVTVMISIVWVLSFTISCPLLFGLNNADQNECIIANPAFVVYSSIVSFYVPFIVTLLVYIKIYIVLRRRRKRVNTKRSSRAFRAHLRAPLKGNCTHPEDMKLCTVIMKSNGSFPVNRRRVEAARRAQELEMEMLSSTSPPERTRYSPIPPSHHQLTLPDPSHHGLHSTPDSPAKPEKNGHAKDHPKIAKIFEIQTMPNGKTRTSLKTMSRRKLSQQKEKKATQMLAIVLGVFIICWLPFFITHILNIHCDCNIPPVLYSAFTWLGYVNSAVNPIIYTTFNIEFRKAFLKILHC
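PathHunter beta-arrestin assay in DiscoveRx D2 cells. Compounds were added with an EC20 of dopamine (50 nM final) for 90 min at 37 deg C. Luminescence was read 1 h after detection reagent, with 57 uM dopamine as the EC100 control.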
D2 ag-1 – agonists of human D2 dopamine receptor; AID 485358; activation, % at 2 µM; 340,000 compounds, 0.53% hits; P14416; HEK293 T-REx D2 cells, calcium flux agonist mode;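 active = activation over 3 SD above normal in the single-dose calcium agonist read, cut at about 30% in these data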; also: 0% is about no effect
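Tetracycline-induced HEK293 Trex cells with D2 receptor force-coupled to calcium signaling, plated overnight at 30 C and loaded with no-wash calcium dye. Calcium flux read kinetically for 180 s after compound addition; responses flag agonists.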
D2 ag-2 – human D2 receptor agonism in beta-arrestin assay. activation, % (concentration not given with the values). P14416. DiscoveRx PathHunter D2 beta-arrestin, luminescence, 90 min; 100% = 57 uM dopamine signal. 360,000 compounds, 0.084% hits; in the data active = activation above about 40%
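Agonist mode: compounds alone added to overnight-plated D2 PathHunter cells for 90 min at 37 C, with 57 uM final dopamine (EC100) defining full response. Beta-arrestin recruitment detected by chemiluminescent reagent, read after 1 h at ambient temperature.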
LDHA inh – blocks human lactate dehydrogenase A. purified LDHA, NADH/diaphorase-resazurin fluorescence; hits give low values. activity change, % (values are at about 110 or 230 µM). 480,000 compounds, 0.15% hits; in the data active = activity change below about -30%;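 also: plate controls were DMSO wells for no effect and wells without enzyme for full effect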
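Remaining NADH was detected by diaphorase (0.133 mg/mL) converting 37 µM resazurin to fluorescent resorufin, read at 0 and 20 minutes. The preceding 5-minute room-temperature reaction used 2 nM LDHA, 0.2 mM sodium pyruvate and 0.06 mM NADH at pH 7.4.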
D2 PAM-2 – D2 dopamine receptor (human) potentiation | P14416 | AID 485347 | potentiation, % at 10 µM | HEK293 T-REx D2, calcium flux, EC20 dopamine potentiation | 340,000 compounds, 0.34% hits;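 active = potentiation over 3 SD above the plate norm, cut at about 30% in these data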; also: 0% is about no effect
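Calcium flux readout, no-wash dye, 1 read/s. Inducible HEK293 Trex D2 line, overnight 30 C. Compound alone 180 s (agonist flags), then EC20 dopamine, another 180 s to score potentiation.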
D2 antag – antagonists of human D2 dopamine receptor | HEK293 TREx D2 cells, calcium flux, dopamine EC80 | 340,000 compounds, 2% hits | inhibition, % at 10 µM | AID 485344 | P14416; in the data active = inhibition above about 30%; inactive = below that, where a call was filed; also: 0% is about no effect
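Calcium flux kinetic readout in an inducible HEK293 TREx D2 line plated overnight at 30 C. After 180 s compound exposure, an EC80 dopamine challenge follows with another 180 s kinetic read to detect antagonism.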
The depositor's hits bear a star; ? = inconclusive; / = no result given.

SMILES	D2 PAM-1	D2 ag-1	D2 ag-2	LDHA inh	D2 PAM-2	D2 antag
CCOc1ccc(N(C(=O)Cn2nnc3ccccc32)C(C(=O)NC(C)(C)CC)c2cccn2C)cc1 (stereo not given)	-19	1	0	-6	4	-6
CN1CCCCC1CCN1c2ccccc2Sc2ccc(S(C)=O)cc21 (stereo not given)	-10	1	-3	-6	-28	96*
CCOC(=O)c1ccc(N2CCN(CC)CC2)c(NC(=O)COc2ccc(CC)cc2)c1	/	/	/	-20	/	/
COCCN(CCOC)C(=O)c1cc(-c2ccco2)nc2ccccc12	/	/	/	-7	/	/
COc1ccccc1-c1cc(C(=O)N/N=C/c2ccc(C)s2)c2ccccc2n1	-42	-1	-7	-4	-29	48*
O=c1[nH]c2cc3c(cc2cc1C(c1nnnn1C1CCCC1)N1CCCc2ccccc21)OCCO3 (stereo not given)	25	1	-2	8	43*	1
COC(=O)C(NC(=O)Nc1ccccc1)C12CC3CC(CC(C3)C1)C2 (stereo not given)	/	/	/	10	/	/
CC(C)NCC(O)c1ccc2ccccc2c1 (stereo not given)	-10	/	2	-4	/	/
COc1ccccc1N1CCN(C(=O)C(=O)c2cn(CC(=O)N3CCCCCC3)c3ccccc23)CC1	-27	0	4	-1	-18	38*
COc1ccc(CCNC(=O)CCNC(=O)c2ccc(Cl)cc2)cc1OC	14	0	-1	0	1	18
COc1ccc(OC)c(NC(=O)c2cccc(N3C(=O)C4C5C=CC(C6CC56)C4C3=O)c2)c1 (stereo not given)	-9	-1	7	-5	40*	2
CCOC(=O)C1CCCCN1C(=O)c1ccc2nc(Cc3ccc(OC)cc3)oc2c1 (stereo not given)	2	0	?	0	31*	-18
COc1ccc(/C(C)=N/NC(=O)c2nnn(-c3nonc3N)c2-c2ccccc2)cc1	-5	31*	-1	-1	17	6
COc1ccccc1CCC(=O)OCC(=O)Nc1cc(S(=O)(=O)N2CCOCC2)ccc1C	-23	2	-3	-2	-6	33*
CCCN1CCN(CCCNC(=O)c2cc3c(=O)[nH]c4ccc(C)cc4c3s2)CC1	-10	-1	-3	1	-7	43*
Cc1ccc(C(=O)N2CCC(c3nc4c(nnn4Cc4ccc5c(c4)OCO5)c(=O)[nH]3)CC2)cc1	/	/	/	2	/	/
Cc1ccc(C(CNC(=O)c2cc(=O)c3cc(Br)ccc3o2)N2CCC(C)CC2)o1 (stereo not given)	/	/	/	-2	/	/
COc1ccc(S(=O)(=O)N2CCCCCC2)cc1C(=O)N1CCN(c2ccc(F)cc2)CC1	-3	/	9	-2	/	/
O=S(=O)(Nc1ncn[nH]1)c1ccc2ccccc2c1	18	0	-2	1	4	-11
COc1ccc(/C=C/C(=O)Nc2ccccc2C(=O)N2CCCC2)cc1	14	0	1	0	9	-3
COc1cc(/C=C2\SC(N3CCc4ccccc4C3)=NC2=O)cc(OC)c1OC	-23	0	-8	-9	-29	56*
COc1ccc(F)cc1C(=O)C1CCCN(Cc2c[nH]c3ccccc23)C1 (stereo not given)	-2	0	-3	0	-20	67*
CCn1c(=O)n(CC)c2cc(Sc3ccccc3)c(NC(=O)c3ccccc3)cc21	/	/	/	-2	/	/
COCCCNCCCOc1ccc(C(C)(C)c2ccccc2)cc1	-30	0	-5	-21	0	-8
Fc1ccccc1CNC(=S)NCc1ccccc1	/	/	/	-1	/	/
SMILES	D2 PAM-1	D2 ag-1	D2 ag-2	LDHA inh	D2 PAM-2	D2 antag
O=C(CCC(=O)Nc1ccc(F)cc1)N/N=C/c1ccccc1O	-20	0	-2	-3	-7	34*
CCC(C)c1ccccc1NC(=O)c1ccc(SC)cc1OC (stereo not given)	/	/	/	9	/	/
COc1ccccc1/C=C/CN1CCC(Oc2ccc(C(=O)N3CCCCC3)cc2)CC1	-34	0	1	-9	-35	69*
O=C(Cc1ccc(Cl)cc1)Nc1ccc(-c2cc3ccccc3oc2=O)c(Cl)c1	10	0	-6	-9	8	46*
COc1cccc(/C=C/C(=O)OCC(=O)c2ccc3c(c2)NC(=O)CO3)c1	-5	0	0	1	17	42*
COc1ccc(C(=O)/C=C/c2ccccc2OC(F)F)c(OC)c1	/	/	/	10	/	/
COc1cccc(OC)c1OCCOCCN1CCN(C)CC1	-23	2	0	-3	-25	68*
Cc1ccc(NC(=O)C(c2ccc(Cl)cc2)C(C)C)cc1F (stereo not given)	/	/	/	9	/	/
CN(C)CCN1C(=O)C(=O)/C(=C(/O)c2ccc(OCc3ccccc3)cc2)C1c1ccncc1 (stereo not given)	-1	1	0	-5	3	42*
Cc1noc(C)c1C(=O)OCC(=O)NC1CCCCC1C (stereo not given)	-46	1	-5	0	37*	-10
CCc1ccc2c(COC(=O)C3=NN(C)C(=O)CC3)cc(=O)oc2c1	/	/	/	-1	/	/
CCOC(=O)c1c(SCC(=O)Nc2nc(C)cs2)nc(=O)[nH]c1C	-4	0	-3	-1	4	32*
Cc1cccc(SCc2nc3c(c(=O)[nH]c(=O)n3C)n2C)c1	/	/	/	1	/	/
O=C(COC(=O)C1=NN(c2ccccc2)C(=O)CC1)NCc1ccccc1Cl	13	-1	-3	-2	-5	32*
O=c1[nH]c(=O)n(-c2ccccc2F)c2c1C(C(F)(F)F)(C(F)(F)F)N=C(c1ccncc1)N2	/	/	/	-2	/	/
OCCN(Cc1nc(-c2ccc3c(c2)OCO3)no1)Cc1cccs1	-12	1	-5	-11	-15	39*
CCOc1ccc2[nH]c3c(NCCOC)ncnc3c2c1	12	-2	-7	-2	31*	-10
CCCc1nc(Cn2cnc3c2c(=O)n(C)c(=O)n3C)cs1	/	/	/	0	/	/
CC(C)(C)c1cc(C(=O)N/N=C/c2cc3c(cc2Br)OCO3)n[nH]1	-45	-2	6	-2	-21	49*
COc1ccc(-c2cc(C(=O)Nc3cc(C)on3)no2)cc1	-9	2	-1	-20	-10	3
Cc1cc(C(=O)NNC(=S)NC(=O)c2ccccc2)cs1	/	/	/	-2	/	/
Nc1cccc(NS(N)(=O)=O)c1	/	/	/	10	/	/
Cn1c(NCC(O)c2ccccc2)nc2c1c(=O)n(Cc1ccc(Cl)c(Cl)c1)c(=O)n2C (stereo not given)	54*	/	2	-2	/	/
O=C(CN1CCN(c2ccc(O)cc2)CC1)N1CCc2ccccc21	-4	0	9	28	-25	40*
Cc1ccc(OCCCCN2CCCCC2)cc1	-35	0	0	-1	0	7
CCOC(=O)C(NC(=O)Cc1coc2c(C)c(C)ccc12)C(=O)OCC	/	/	/	8	/	/
